# Screening results as filed in PubChem BioAssay.
# HSF1 inhib: HSF1 inhibition | NIH3T3-HGL HSE-luciferase, MG132-induced, luminescence 8 h; stronger effect = lower value | activity change, negative = inhibition, % at 7.5 µM (by protocol) | 300,000 compounds, 0.77% hits;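 active = more than half of replicate wells show activity change below -50%, luminescence cut by over half; inconclusive = some wells, but at most half, below -50%; inactive = no replicate well below -50%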;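 also: luciferase reports HSF-1 transcriptional activity via heat shock element; 0% = median of DMSO wells and -100% = zero luminescence signal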
# Dyrk1A ADPGlo: inhibitors of rat Dyrk1A kinase; Q63470; ADP-Glo luminescence, NFATc1 peptide; inhibition, % at 12.5 µM; 310,000 compounds, 0.43% hits; AID 504441; in the data active = inhibition above about 50%;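 also: plate controls were vehicle with enzyme for no effect and no enzyme for full effect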
# NPR2 activator: GC-B (human) receptor activation. P20594. HEK293-GC-B cells, CNP EC30, cGMP TR-FRET; 0% at EC30 CNP, 100% saturating CNP. activation, % at 10 µM. 370,000 compounds, 0.11% hits. AID 1920062;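 active = activation at 10 µM reaching about 35% in either raw or pattern-adjusted values, limit read from the data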
# HSF1 activator: increases HSF-1 driven luciferase reporter signal; NIH3T3-HGL HSF-1 luciferase reporter, MG132, 8 h; 100% = twice DMSO control signal; 300,000 compounds, 1.7% hits; AID 504408; activation, % at 9 µM;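 active = mean replicate activation of at least 50% with a set share of replicates each reaching 50%; inconclusive = only one of those two conditions met; inactive = mean below 50% and too few replicates reaching it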;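 also: 0% = median of the neutral control wells and 100% = twice that signal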
# aDG glyco up: increases alpha dystroglycan glycosylation; Pro5-aDG cells, alpha-DG glycosylation AlphaScreen (IIH6); 0% Pro5, 100% B10-LARGE cell signal; activation, % at 10 µM; 360,000 compounds, 0.22% hits; AID 624168;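 active = activation of at least 8% versus controls, or a plate z-score of at least 8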;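 also: Pro5 are CHO cells carrying HIG-tagged alpha-DG that lacks glycosylation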
# NPR1 activator: GC-A (human) enzyme activation; HEK293 GC-A cells, cGMP TR-FRET, EC30 ANP; 0% at EC30 ANP, 100% saturating ANP; P16066; activation, % at 10 µM; 370,000 compounds, 0.14% hits; in the data active = activation above about 40%
# ADP-Glo artifact: interferes with ADP-Glo luciferase readout without Dyrk1A. AID 588348. 1,300 tested, under 10 active. ADP-Glo luciferase artifact assay, no Dyrk1A, luminescence. shares compounds with Dyrk1A ADPGlo. AC50, µM (highest dose often 12 µM), inactives show at the top dose activity change, negative = inhibition;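 active = fitted half-maximal dose AC50 no more than ten times the top valid tested dose, with luminescence dropping as dose rises; inconclusive = poor fit, or flat fit with 30 to 70% inhibition; inactive = the rest, signal increases included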
# The depositor's hits bear a star; u = inconclusive; x = no result shown. An excerpt weighted towards active compounds, which were near 2.5% of everything screened.
SMILES,HSF1 inhib,Dyrk1A ADPGlo,NPR2 activator,HSF1 activator,aDG glyco up,NPR1 activator,ADP-Glo artifact
Cc1ccc2oc(=O)c3cnn(CC(=O)NC4CCCCC4C)c3c2c1 (stereo unspecified),9.0,61.3*,2.5,12.4,0.4,-5.0,7.9%
Oc1ccc(NC(=S)N=Nc2c(O)[nH]c3ccc(Br)cc23)cc1,-4.4,51.0*,-6.6,-1.9,0.3,-16.2,9.7%
O=C(CSc1ccc(-c2ccco2)nn1)NCCc1ccccc1,0.1,x,0.1,-5.4,0.0,0.3,x
O=c1cc[nH]c2ccc(Cl)cc12,-38.3,50.4*,-3.5,-52.0,0.1,-1.3,8.5%
Fc1ccc(Nc2nc3ccccc3s2)cc1,16.9,-3.0,-1.8,25.7,0.0,8.5,x
Cn1c(C(=O)NC2CC2)cc2c(=O)n(C)c3ccccc3c21,4.0,53.9*,-3.0,8.0,-0.3,-9.5,9.2%
O=c1oc(-c2ccc(O)c(O)c2)cc2cc(O)cc(O)c12,x,73.2*,-6.3,x,-0.1,5.0,6.7%
CCOCC(=O)Nc1nc2c(s1)C(=O)CC(C)(C)C2,0.9,56.8*,-7.4,0.2,-0.1,-1.0,9.3%
CCc1ccc2nc(NC(=O)C3CSC4(C)CCC(=O)N34)sc2c1 (stereo unspecified),14.4,60.8*,-4.8,13.1,-0.1,12.4,10.3%
Oc1[nH]c2ccc(Br)cc2c1N=NC(=S)Nc1ccc(F)cc1,-0.4,8.2,-7.9,-10.0,0.9,-3.3,x
CCOC(=O)C(Cc1ccc(O)cc1)NC(=O)CCc1c[nH]c2ccccc12 (stereo unspecified),-0.6,51.0*,2.0,-2.2,0.0,-2.3,12.4%
COCCCNCCC(CCC(C)C)c1ccc2c(c1)OCO2 (stereo unspecified),-10.6,x,-24.2,4.1,0.7,-41.5,x
COC(=O)c1nn(-c2ccc3c(c2)OCO3)cc1O,14.7,68.6*,-2.3,26.3,-0.2,0.3,5.1%
CCN(CC)CCNC(=O)c1cc2c(=O)n(C)c3ccccc3c2n1C,1.6,58.4*,0.0,-1.5,0.2,2.3,1.9%
COc1ccc(-c2ccc(=O)n(Cc3cccc([N+](=O)[O-])c3)n2)cc1,-20.0,64.0*,-2.9,-40.9,0.3,3.2,7.5%
CCOc1cc(/C=C2\C(=O)ON=C2c2ccccc2)ccc1OC,-1.4,-4.4,9.5,9.3,0.3,29.4,x
c1cncc(-c2ccc3[nH]ccc3c2)c1,x,54.8*,-1.9,x,-0.3,-0.2,7.0%
CCOc1ccc(NC(=O)CN(C)C(=O)CCNC(=O)c2ccccc2Cl)cc1OCC,-4.7,-5.1,-1.0,8.4,0.0,2.2,x
CC(C)Oc1ccc(C2CNC(=O)C2)cc1 (stereo unspecified),-6.4,53.6*,5.2,-0.5,0.1,-0.9,8.0%
OCC[C@@H]1C[C@H](O)[C@@H](O)[C@@]2(CCc3ccccc3CO2)O1,-10.4,51.8*,-0.6,-10.9,-0.2,3.5,7.1%
CC(NC(=O)COC(=O)c1ccc([N+](=O)[O-])s1)c1ccccc1 (stereo unspecified),-7.4,55.9*,2.1,-12.9,0.0,0.9,7.9%
CCOC(=O)c1ccc(NC(=O)c2nc(S(=O)(=O)Cc3ccccc3)ncc2Cl)cc1,-22.9,-6.0,-10.5,-33.4,-0.1,-9.9,x
CCN(CC)C(=O)Oc1ccc2c(c1)O/C(=C\c1ccco1)C2=O,13.4,52.6*,1.2,20.3,0.1,2.6,7.7%
O=C1NC(=S)S/C1=C/c1ccc(OC(=O)c2ccco2)cc1,19.0,70.8*,-3.9,55.0*,0.0,0.3,9.7%
CCOCCCNC(=O)CCCn1nc(C)n2c(cc3sccc32)c1=O,0.9,0.2,-4.2,-8.7,1.9,-0.6,x
SMILES,HSF1 inhib,Dyrk1A ADPGlo,NPR2 activator,HSF1 activator,aDG glyco up,NPR1 activator,ADP-Glo artifact
CCOc1ccccc1NC(=O)N1CCCC1C(=O)NCc1ccco1 (stereo unspecified),1.4,1.1,0.8,11.2,0.0,1.1,x
COc1ccc(OC)c(CNc2nc3ccccc3n2CCN2CCCCC2)c1,1.3,1.6,-11.0,5.7,0.7,-9.9,x
O=C1C(Cc2ccccc2)Nc2ncnc(N3CCc4ccccc4C3)c2N1Cc1ccc(Cl)cc1 (stereo unspecified),19.9,2.0,x,29.9,1.1,x,x
CCS(=O)(=O)NC(=O)C1(C)CCN1C(=O)Cc1ccc(Cl)cc1Cl (stereo unspecified),x,x,-1.4,x,0.1,0.0,x
O=C(Nc1ccccc1)OCc1cnc(Cl)s1,-3.5,-11.8,0.1,5.9,-0.1,3.5,x
COc1ccc2[nH]c(C(=O)N/N=C/c3ccc(OC)c(O)c3)cc2c1,2.3,63.3*,-6.5,-7.4,-0.1,-2.9,9.3%
Cc1ccc(-c2cc(C(=O)OCC(=O)Nc3ncc(C(F)(F)F)cc3Cl)c3ccccc3n2)cc1,-1.4,-2.5,7.3,-1.7,0.0,1.0,x
CCN(CC)CCCNc1ccc2ncn3c4ccc(O)cc4c(=O)c1c23,1.8,86.8*,-10.4,1.8,-0.3,-10.6,9.8%
O=C1OC=NC1=Cc1ccccc1,x,-4.7,0.8,x,0.0,1.8,x
CN(C)CCNC(=O)c1cc2c(s1)-c1ccccc1OC2,5.6,68.3*,-5.9,18.3,0.3,8.1,6.6%
O=C(Nc1nc2ccccc2s1)c1ccc(OCC2CCCO2)cc1 (stereo unspecified),5.1,57.2*,-0.3,12.6,0.3,15.6,8.9%
O=C(N/N=C/c1cccc(O)c1)N/N=C/c1cccc(O)c1,-2.5,53.7*,-2.8,-0.9,0.0,-3.9,7.7%
CC(=O)C1=C(C)Nc2ncnn2C1c1cccc(O)c1 (stereo unspecified),-6.1,10.6,5.0,-1.9,0.1,6.7,x
COc1ccc2c(c1)CCc1c(C(=O)N3CCCCCC3)noc1-2,14.0,3.8,5.8,28.1,1.3,0.0,x
NS(=O)(=O)c1cc2c(cc1Cl)NC(CC1CCCC1)NS2(=O)=O (stereo unspecified),-5.1,-1.8,-3.6,-1.4,0.1,-10.4,x
CCOC(=O)C1=C(C)OC(N)=C(C#N)C1c1cc2c(cc1Br)OCO2 (stereo unspecified),3.5,54.2*,-20.9,4.8,0.0,-27.0,6.9%
CN(C)S(=O)(=O)c1ccc(NC(=O)c2cc3ccccc3o2)cc1,12.0,75.5*,0.3,25.4,-0.5,0.5,8.0%
Cc1noc(NS(=O)(=O)c2ccc(NC(=O)c3oc4ccc(Cl)cc4c3C)cc2)c1C,0.8,64.3*,-5.4,6.5,0.2,12.1,10.2%
COc1cccc(C(=O)Nc2ccc3c(c2)C(=O)N(CC2CCCO2)C3=O)c1 (stereo unspecified),3.5,2.8,1.7,16.5,-0.1,7.2,x
Cn1nnnc1Sc1ncnc2scc(-c3ccc[nH]3)c12,x,52.1*,3.5,x,-0.1,-2.9,8.2%
Cc1cc(C)c(C(=O)Nc2ccccc2)c(CC(C)(C)C(=O)O)c1,x,x,4.5,x,0.0,-0.7,x
O=[N+]([O-])c1[nH]cnc1/C=C/c1ccccc1,-0.6,1.6,-1.4,11.9,0.1,-9.2,x
